# From PubChem BioAssay (NCATS)
# Where “and” joins values, the source holds several entries; their conditions need not be identical. Equal entries are not always repeated. A number with no mark means an inactive call. Records with an inconclusive call do not appear. Entries that show only a call come without a potency. Calls of active or inactive are those of the source. Unless noted, calls follow the shape of the dose curve; as a rule, active = well fitted curve in the direction sought with a large enough effect; inconclusive = small, poorly fitted or top-dose-only effect, or another doubt; inactive = no such curve, though single readings can be large; an effect the other way counts as inactive or inconclusive.
# Experiments:
# [1] = Cell Viability - BJ (AID 421; calls by dose curve;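 also: potency is read from the fitted curve at half-maximal effect; cells exposed to compound for 40 hours at 37 °C before readout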); details: BJ fibroblast viability, qHTS
# Outline: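 Quantitative HTS: ATP depletion in BJ cells after 40 hr compound exposure in complete culture medium, detected with CellTiter-Glo; AC50 from standard Hill fits.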
# [2] = Cell Viability - Jurkat (AID 426;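 active = dose-dependent loss of cell ATP signal giving a full or clear fitted curve, ranked by lower potency value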;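 also: potency is read from the fitted curve at half-maximal effect; cells exposed to compound for 40 hours at 37 °C before ATP read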); details: qHTS
# Outline: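 Seed 5000 Jurkat E6-1 cells/well; add compound; incubate 40 hr at 37 °C; add CellTiter-Glo; wait 20 min at room temperature; read luminescence. Fit concentration-response with Hill equation for AC50.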
# [3] = Cell Viability - Hek293 (AID 427;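 active = compounds whose dose-response curve shows a full or clear partial loss of cell viability, called from curve shape rather than a numeric limit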;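 also: potency is read from the fitted curve at half-maximal effect; cells exposed to compound for 40 hours at 37 °C before reading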); details: qHTS
# Outline: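 AC50 values derive from Hill-modelled concentration-response of ATP-based luminescence, normalized between DMSO-only and 100 uM tamoxifen controls. Cells were exposed in complete culture medium for 40 hr at 37 °C before detection.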
# [4] = Cell Viability - HepG2 (AID 433; calls by dose curve;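 also: potency is read from the fitted curve at half-maximal effect; cells exposed to compound for 40 hours; potency for ATP loss meaning cytotoxicity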); details: qHTS
# Outline: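 HepG2 cells, 1500 per well, treated 40 hr at 37 °C in complete medium; viability from intracellular ATP by CellTiter-Glo luminescence. Normalized to DMSO and 100 uM tamoxifen; AC50 from Hill fit of qHTS concentration-response.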
# [5] = Cell Viability - MRC5 (AID 434; calls by dose curve;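 also: potency is read from the fitted curve at half-maximal effect; cells exposed to compound for 40 hours at 37 °C; potency reflects cytotoxicity seen as loss of intracellular ATP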); details: MRC5 lung fibroblast viability, qHTS
# Outline: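 MRC5 normal human lung fibroblasts (1500/well) were treated with compounds for 40 hr at 37 °C in complete medium, and viable cells were measured as intracellular ATP by CellTiter-Glo luminescence. AC50 came from Hill fits, normalized to DMSO and 100 uM tamoxifen.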
# [6] = Cell Viability - SK-N-SH (AID 435; calls by dose curve;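 also: potency is read from the fitted curve at half-maximal effect; compound exposure lasted 40 h at 37 °C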); details: SK-N-SH neuroblastoma cell viability qHTS
# Outline: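 SK-N-SH neuroblastoma cells (1500/well) treated 40 h at 37 °C in complete medium; viability read as cellular ATP by CellTiter-Glo luminescence. Normalized to DMSO and 100 uM tamoxifen; AC50 from Hill fits of qHTS concentration-response.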
# [7] = Cell Viability - HUV-EC-C (AID 542); details: HUV-EC-C endothelial cell viability, qHTS; series mostly up to 92.2 µM;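 also: cells exposed to compound for 40 hours; nearly all actives have a fitted effect of over 35% in size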
# Outline: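 Decrease in cellular ATP, quantified by luciferase luminescence, reflects toxicity in normal human vascular endothelial HUV-EC-C cells given compound for 40 hr in complete culture medium. Values are AC50s from concentration-response curves.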
# [8] = Cellular Toxicity (caspase-3) HepG2 (AID 654); details: HepG2 caspase-3 activation, luminescence, 0% = DMSO only, 100% = tamoxifen; series mostly up to 92.2 µM;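 also: cells exposed to compound for 16 hours before reading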
# Outline: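 qHTS, HepG2, 1500 cells/well, complete medium; cpd 16 h 37 °C; Caspase-Glo 3/7, 20 min RT; lum. Norm: DMSO vs 100 uM tamoxifen; AC50 Hill fit.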
# [9] = Cellular Toxicity (caspase-3) HUV-EC-C (AID 656); details: HUV-EC-C cells, caspase-3 activation (apoptosis), vehicle = 0, 100 µM tamoxifen = 100%; series mostly up to 92.2 µM
# Outline: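 HUV-EC-C cells (1000/well) in complete medium, compound-treated 16 h at 37 °C; caspase-3/7 activity read by Caspase-Glo 3/7 luminescence. Normalized to DMSO (basal) and 100 uM tamoxifen (100%); AC50 from Hill-equation concentration-response fits.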
# [10] = Cellular Toxicity (caspase-3) BJ (AID 658); details: BJ fibroblasts, luminescence, normalized: DMSO 0%, staurosporine 100%; series mostly up to 91.7 µM;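 also: cells exposed to compound for 16 hours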
# Outline: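 Luminescent aminoluciferin-substrate cleavage reports caspase 3/7 activity in normal human BJ fibroblasts after 16 hr compound exposure at 37 °C. Normalized to DMSO (basal) and 10 uM staurosporine (100%); AC50 from Hill fit of concentration-response.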
# [11] = Cellular Toxicity (caspase-3) Mesangial (AID 660); details: mesangial cells, normalized: DMSO 0%, 100 µM tamoxifen 100%; series mostly up to 91.7 µM;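 also: cells exposed to compound for 16 h before the caspase read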
# Outline: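 Concentration-response qHTS: compound-induced rise in caspase 3/7 luminescence in human mesangial cells after 16 h, normalized to DMSO and 100 uM tamoxifen controls.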
# [12] = Cellular Toxicity (caspase-3) SK-N-SH (AID 661); details: SK-N-SH caspase-3 activation, qHTS; series mostly up to 91.7 µM;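 also: cells exposed to compound for 16 hours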
# Outline: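 Caspase 3/7 activation is measured as a luminescence increase from aminoluciferin released by substrate cleavage in SK-N-SH cells after 16 hr compound treatment; values are AC50 from concentration-response curves.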
# [13] = Cellular Toxicity (caspase-3) H-4-II-E (AID 663); details: H-4-II-E rat hepatoma; Potency: caspase-3 activation; series mostly up to 92.2 µM;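 also: cells exposed to compound for 16 hr before readout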
# Outline: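 Luminescence from caspase-cleaved aminoluciferin substrate, read 20 min after reagent addition, reports caspase 3/7 activation in rat H-4-II-E cells after 16 hr compound exposure. Normalized to DMSO (basal) and 100 uM tamoxifen (100%); AC50 from Hill fits.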
# [14] = Cellular Toxicity (caspase-3) N2a (AID 665); details: N2a cells, luminescence, normalized: DMSO 0%, 10 µM staurosporine 100%; series mostly up to 92.2 µM;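 also: compound exposure lasted 16 h at 37 °C before readout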
# Outline: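 Plated mouse neuroblastoma N2a cells received titrated compounds for 16 h in complete medium. Caspase activity was then detected with a peptide-aminoluciferin luminescent reagent.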
# [15] = Cell Viability - LYMP1-002 - Assay at 16 hr (AID 948); details: LYMP1-002 lymphoblastoid cell viability; series mostly up to 92.2 µM
# Outline: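 LYMP1-002 human lymphoblastoid cells, 2500/well, were treated with compounds for 16 hr at 37 C in complete medium. Viability was read as intracellular ATP by CellTiter-Glo luminescence, and AC50 was derived from a Hill fit to concentration-response data.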
# [16] = MultiTox-Fluor Cytotoxicity Assay - LYMP1-003 - Dead Cells (AID 961); details: LYMP1-003 lymphoblastoid cells, dead-cell protease fluorescence; series mostly up to 92.2 µM; also: nearly all actives have a fitted effect of over 70% in size
# Outline: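 Acute toxicity is scored as increased dead-cell protease activity in human lymphoblastoid LYMP1-003 cells after 16 h compound exposure in complete culture medium. Activity is normalized to DMSO basal and 15 uM tetraoctylammonium bromide as full response.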
# [17] = Cell Viability - LYMP2-023 (AID 975); details: LYMP2-023 lymphoblastoid cell viability; series mostly up to 92.2 µM;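 also: cells exposed to compound for 24 hours at 37 °C; nearly all actives have a fitted effect of over 55% in size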; also: potency is read from the fitted curve at half-maximal effect
# Outline: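 Concentration-dependent drop in intracellular ATP measures acute cytotoxicity in a human lymphoblastoid line treated for 24 hours in complete culture medium. AC50 values are taken from Hill-equation fits of qHTS data.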
# [18] = Cell Viability - LYMP2-008 (AID 980); details: LYMP2-008 lymphoblastoid cell viability, qHTS; series mostly up to 92.2 µM; also: nearly all actives have a fitted effect of over 60% in size; also: potency is read from the fitted curve at half-maximal effect
# Outline: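 Acute cytotoxicity is scored as concentration-dependent loss of cellular ATP in a human lymphoblastoid line after 24 hr treatment at 37 C. ATP is quantified by luciferase luminescence.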
# [19] = qHTS Assay for Identification of Small Molecule Inducers of Hypoxia Response (AID 2120; active = well fitted curve in the direction sought with a large enough effect in the signal ratio, with a control signal flat, not every such curve was filed as active; the % refers to the signal ratio); details: hypoxia response reporter cells, beta-lactamase ratio readout; series mostly up to 104 µM
# Outline: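 Induction of beta-lactamase reporter activity was measured in CellSensor HRE-bla ME-180 cells after 17 h compound treatment at 37 degrees C, using CCF4 substrate and the 460nm/530nm emission ratio to derive AC50 values.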
# [20] = qHTS assay for cell viability of HEK293 cells (AID 743288); details: ATP luminescence (CellTiter-Glo), 18 h, stronger effect = lower value; also: nearly all actives have a fitted effect of over 50% in size
# Outline: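 Parental HEK293 cells, 2,000 per well, preincubated at least 5 h at 37 C, then exposed to compounds in DMSO for 18 h at 37 C. Viability by CellTiter-Glo ATP luminescence after 30 min at room temperature.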
SMILES,Potency [1] [µM],Potency [2] [µM],Potency [3] [µM],Potency [4] [µM],Potency [5] [µM],Potency [6] [µM],Potency [7],outcome [8],outcome [9],outcome [10],outcome [11],Potency [12],Potency [13],outcome [14],outcome [15],Potency [16],Potency [17],Potency [18],Potency [19],max response [20]
CCN(CC)CCO,> 92,> 92,> 92,> 92,> 92,> 92,inactive,inactive,inactive,inactive,inactive,inactive,inactive,inactive,inactive,inactive,inactive,inactive,inactive,-8.96%
Nn1cnnc1,> 92,> 92,> 92,> 92,> 92,> 92,inactive,inactive,inactive,inactive,inactive,inactive,inactive,inactive,inactive,inactive,inactive,inactive,inactive,-1.3%
ClP(Cl)(Cl)(Cl)Cl,> 92,> 92,> 92,> 92,> 92,> 92,inactive,inactive,inactive,inactive,inactive,inactive,inactive,inactive,inactive,inactive,inactive,inactive,inactive,-14.3%
COC(=O)Nc1cccc(OC(=O)Nc2cccc(C)c2)c1,> 92,> 92,> 92,> 92,> 92,> 92,inactive,inactive,inactive,inactive,inactive,inactive,inactive,inactive,inactive,inactive,inactive,inactive,inactive,-7.47%
Clc1cccc(Cl)c1,> 92,> 92,> 92,> 92,> 92,> 92,inactive,inactive,inactive,inactive,inactive,inactive,inactive,inactive,inactive,inactive,inactive,inactive,inactive,-11.3%
Cl/C=C/Cl,> 92,> 92,> 92,> 92,> 92,> 92,inactive,inactive,inactive,inactive,inactive,inactive,inactive,inactive,inactive,inactive,inactive,inactive,inactive,-15.8%
COC(=O)c1ccccc1N,> 92,> 92,> 92,> 92,> 92,> 92,inactive,inactive,inactive,inactive,inactive,inactive,inactive,inactive,inactive,inactive,inactive,inactive,inactive,-4.36%
CSSC,> 92,> 92,> 92,> 92,> 92,> 92,inactive,inactive,inactive,inactive,inactive,inactive,inactive,inactive,inactive,inactive,inactive,inactive,inactive,-1.5%
S=C1NCCN1,> 92,> 92,> 92,> 92,> 92,> 92,inactive,inactive,inactive,inactive,inactive,inactive,inactive,inactive,inactive,inactive,inactive,inactive,inactive,4.6% and 3.06%
C=CC#N,> 92,> 92,> 92,> 92,> 92,> 92,inactive,inactive,inactive,inactive,inactive,inactive,inactive,inactive,inactive,inactive,inactive,inactive,inactive,-18.6%
[N-]=[N+]=[N-],> 92,> 92,> 92,> 92,> 92,> 92,inactive,inactive,inactive,inactive,inactive,inactive,inactive,inactive,inactive,inactive,inactive,inactive,inactive,0.516%
Cc1ccc(N=C=O)cc1N=C=O,> 92,> 92,> 92,> 92,> 92,> 92,inactive,inactive,inactive,inactive,inactive,inactive,inactive,inactive,inactive,inactive,inactive,inactive,inactive,-9.26% and -8.71%
O=C(Cl)c1ccccc1F,> 92,> 92,> 92,> 92,> 92,> 92,inactive,inactive,inactive,inactive,inactive,inactive,inactive,inactive,inactive,inactive,inactive,inactive,inactive,-8.76%
C=C(Cl)CCl,> 92,> 92,> 92,> 92,> 92,> 92,inactive,inactive,inactive,inactive,inactive,inactive,inactive,inactive,inactive,inactive,inactive,inactive,inactive,-2.76%
CCNCC,> 92,> 92,> 92,> 92,> 92,> 92,inactive,inactive,inactive,inactive,inactive,inactive,inactive,inactive,inactive,inactive,inactive,inactive,inactive,7.41%
CC(=O)CCC(C)=O,> 92,> 92,> 92,> 92,> 92,> 92,inactive,inactive,inactive,inactive,inactive,inactive,inactive,inactive,inactive,inactive,inactive,inactive,inactive,-8.83%
OC[P+](CO)(CO)CO,> 92,31.3,> 92,> 92,> 92,> 92,inactive,inactive,inactive,inactive,inactive,inactive,inactive,inactive,inactive,inactive,25.1 µM (active),39.8 µM (active),inactive,-13.3%
CN(C)c1ccccc1,> 92,> 92,> 92,> 92,> 92,> 92,inactive,inactive,inactive,inactive,inactive,inactive,inactive,inactive,inactive,inactive,inactive,inactive,inactive,0.461%
O=[N+]([O-])c1ccccc1O,> 92,> 92,> 92,> 92,> 92,> 92,inactive,inactive,inactive,inactive,inactive,inactive,inactive,inactive,inactive,inactive,inactive,inactive,inactive,0.38%
C=CC=O,> 92,> 92,> 92,> 92,> 92,> 92,inactive,inactive,inactive,inactive,inactive,inactive,inactive,inactive,inactive,inactive,inactive,inactive,inactive,-14.3%
CC(C)(Cl)Cl,> 92,> 92,> 92,> 92,> 92,> 92,inactive,inactive,inactive,inactive,inactive,inactive,inactive,inactive,inactive,inactive,inactive,inactive,inactive,1.9%
Clc1ccc(C(Cl)(Cl)Cl)c(Cl)c1,> 92,> 92,> 92,> 92,> 92,> 92,inactive,inactive,inactive,inactive,inactive,inactive,inactive,inactive,inactive,inactive,inactive,inactive,inactive,-3.16%
